From PubChem BioAssay (EPA / NIEHS)
Active and inactive are the calls of the source. Rule for the calls: active = hit-call score of the fitted dose curve at least 0.9, where 1 is the maximum; inactive = score below 0.9.

Experiment: BSK_hDFCGF_SRB: Viability Assessment in the BioMAP Diversity Plus: hDFCGF Assay (AID 2283061);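 note: cells exposed to compound for 24 h before the read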
Details: primary human foreskin fibroblasts
Procedure, shortened: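 Viability was read as total protein: after 10% TCA fixation, wells were stained with 0.1% sulforhodamine B and read at 560 nm. Primary human foreskin fibroblasts were dosed for 24 h, with bidirectional fitting versus DMSO.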
In the case of `CCc1c(C(=O)NN2CCCCC2)nn(-c2ccc(Cl)cc2Cl)c1-c1ccc(Br)cc1`, the AC50 was 2850 nM (active). In the case of `c1cc(-c2ccncc2)ccn1`, the outcome was “inactive”. With `CC(=O)C(C)=CC1C(C)=CCCC1(C)C` (stereo unspecified) the outcome was “inactive”. In the case of `COc1cc(S(=O)(=O)O)c(C)cc1N=Nc1c(O)ccc2cc(S(=O)(=O)O)ccc12`, the outcome was “inactive”. In the case of `O=c1[nH]cc(F)c(=O)[nH]1`, the outcome was “inactive”. In the case of `C[Si]1(C)O[Si](C)(C)O[Si](C)(C)O[Si](C)(C)O1`, the outcome was “inactive”.
